PubChem BioAssay (EPA / NIEHS)
Calls of active or inactive are those of the source. Rule for the calls: active = hit-call score of the fitted dose curve at least 0.9, where 1 is the maximum; inactive = score below 0.9.

Experiments:
[1] = BSK_CASM3C_SRB: Viability Assessment in the BioMAP Diversity Plus: CASM3C Assay (AID 2283050); settings: primary human coronary artery smooth muscle cells;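 note: total protein by SRB staining as cytotoxicity measure in parallel cultures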
[2] = read-out: Thrombomodulin, THBD (gene 7056); experiment: BSK_CASM3C_Thrombomodulin: BioMAP Diversity Plus: CASM3C Assay for Thrombomodulin Biomarker Activity (AID 2283051); settings: primary human coronary artery smooth muscle cells; actives raise or lower the signal;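 note: thrombomodulin protein level measured by ELISA 24 h after dosing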
[3] = read-out: Tissue Factor, F3 (gene 2152); experiment: BSK_CASM3C_TissueFactor: BioMAP Diversity Plus: CASM3C Assay for Tissue Factor Biomarker Activity (AID 2283052); settings: primary human coronary artery smooth muscle cells; actives raise or lower the signal;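 note: cell surface tissue factor protein level read by ELISA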
[4] = read-out: Interferon-gamma inducible Protein 10 (IP10), CXCL10 (gene 3627); experiment: BSK_hDFCGF_IP10: BioMAP Diversity Plus: hDFCGF Assay for Interferon-gamma inducible Protein 10 (IP10) Biomarker Activity (AID 2283053); settings: primary human foreskin fibroblasts; actives raise or lower the signal
Summary of the method: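 Chemical-treated human skin fibroblasts (primary) were sampled at 24 h for IP-10 by ELISA. Both increases and decreases relative to DMSO were scored.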

[5] = read-out: Urokinase-type plasminogen activator receptor (uPAR), PLAUR (gene 5329); experiment: BSK_CASM3C_uPAR: BioMAP Diversity Plus: CASM3C Assay for Urokinase-type plasminogen activator receptor (uPAR) Biomarker Activity (AID 2283054); settings: primary human coronary artery smooth muscle cells; actives raise or lower the signal;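 note: cell-surface uPAR protein level quantified by ELISA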
[6] = read-out: Vascular cell adhesion molecule 1 (VCAM1), VCAM1 (gene 7412); experiment: BSK_CASM3C_VCAM1: BioMAP Diversity Plus: CASM3C Assay for Vascular cell adhesion molecule 1 (VCAM1) Biomarker Activity (AID 2283055); settings: primary human coronary artery smooth muscle cells; actives raise or lower the signal;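 note: VCAM-1 protein level quantified by ELISA on the cells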
[7] = read-out: Collagen III, COL3A1 (gene 1281); experiment: BSK_hDFCGF_CollagenIII: BioMAP Diversity Plus: hDFCGF Assay for Collagen III Biomarker Activity (AID 2283056); settings: primary human foreskin fibroblasts; actives raise or lower the signal
Summary of the method: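 Response relative to DMSO, fitted in both directions, reflects ELISA-measured collagen III in human primary skin fibroblasts 24 h after compound addition.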

[8] = read-out: Epidermal growth factor receptor (EGFR), EGFR (gene 1956); experiment: BSK_hDFCGF_EGFR: BioMAP Diversity Plus: hDFCGF Assay for Epidermal growth factor receptor (EGFR) Biomarker Activity (AID 2283057); settings: primary human foreskin fibroblasts; actives raise or lower the signal
Summary of the method: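 Cell-based multiplexed assay in primary human foreskin fibroblasts. EGFR is read by ELISA 24 h after treatment and compared with DMSO controls.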

[9] = read-out: Interleukin-8 (IL8), CXCL8 (gene 3576); experiment: BSK_hDFCGF_IL8: BioMAP Diversity Plus: hDFCGF Assay for Interleukin-8 (IL8) Biomarker Activity (AID 2283058); settings: primary human foreskin fibroblasts; actives raise or lower the signal
Summary of the method: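 Fibroblast monolayers (human foreskin, hDFCGF) received test chemical for 24 h before ELISA detection of IL-8; either increases or decreases relative to DMSO count as activity.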

[10] = BSK_hDFCGF_Proliferation: Cell Proliferation Assessment in the BioMAP Diversity Plus: hDFCGF Assay (AID 2283059); settings: primary human foreskin fibroblasts;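 note: curves fitted for both rise and fall of signal versus DMSO baseline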
Summary of the method: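 Steps: dose primary human dermal fibroblasts (foreskin); […] fix in 10% TCA; stain with 0.1% SRB; read 560 nm; fit gain or loss of signal against DMSO.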

[11] = BSK_hDFCGF_SRB: Viability Assessment in the BioMAP Diversity Plus: hDFCGF Assay (AID 2283061); settings: primary human foreskin fibroblasts;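 note: cells exposed to compound for 24 h before the read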
Summary of the method: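 SRB-based viability read on primary human skin fibroblasts at 24 h: TCA fixation, 0.1% dye, 560 nm. Gain or loss of signal is fitted against the DMSO negative control.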

[12] = read-out: TIMP metallopeptidase inhibitor 1 (TIMP1), TIMP1 (gene 7076); experiment: BSK_hDFCGF_TIMP1: BioMAP Diversity Plus: hDFCGF Assay for TIMP metallopeptidase inhibitor 1 (TIMP1) Biomarker Activity (AID 2283062); settings: primary human foreskin fibroblasts; actives raise or lower the signal
Summary of the method: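 Bidirectional curve fitting against DMSO baseline yielded this endpoint, based on ELISA detection of TIMP-1 in primary human foreskin fibroblasts exposed to compound for 24 h.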

[13] = read-out: Monokine induced gamma interferon (MIG), CXCL9 (gene 4283); experiment: BSK_hDFCGF_MIG: BioMAP Diversity Plus: hDFCGF Assay for Monokine induced gamma interferon (MIG) Biomarker Activity (AID 2283063); settings: primary human foreskin fibroblasts; actives raise or lower the signal
Summary of the method: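 Endpoint derived by bidirectional fitting relative to DMSO; MIG quantified via ELISA in primary human foreskin fibroblasts harvested 24 h after dosing.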

[14] = read-out: Matrix Metallopeptidase 1 (MMP1), MMP1 (gene 4312); experiment: BSK_hDFCGF_MMP1: BioMAP Diversity Plus: hDFCGF Assay for Matrix Metallopeptidase 1 (MMP1) Biomarker Activity (AID 2283064); settings: primary human foreskin fibroblasts; actives raise or lower the signal
Summary of the method: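 Human foreskin fibroblasts exposed to chemical for 24 h; MMP1 detected by ELISA, with DMSO as baseline for bidirectional fitting.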

[15] = read-out: Vascular cell adhesion molecule 1 (VCAM1), VCAM1 (gene 7412); experiment: BSK_hDFCGF_VCAM1: BioMAP Diversity Plus: hDFCGF Assay for Vascular cell adhesion molecule 1 (VCAM1) Biomarker Activity (AID 2283065); settings: primary human foreskin fibroblasts; actives raise or lower the signal;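 for AC50: VCAM-1 protein level quantified by ELISA after 24 h chemical exposure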
Summary of the method: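 Measured after 24 h chemical treatment of primary human skin fibroblasts, VCAM-1 was detected by ELISA and concentration-response analysed in both directions versus DMSO vehicle.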

[16] = read-out: Plasminogen activator inhibitor-1 (PAI1), SERPINE1 (gene 5054); experiment: BSK_hDFCGF_PAI1: BioMAP Diversity Plus: hDFCGF Assay for Plasminogen activator inhibitor-1 (PAI1) Biomarker Activity (AID 2283066); settings: primary human foreskin fibroblasts; actives raise or lower the signal
Summary of the method: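 Human skin fibroblast cultures receive chemical for 24 h before PAI-1 is measured by ELISA; signal changes are fitted bidirectionally against DMSO-treated wells.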

[17] = read-out: Intercellular Adhesion Molecule 1 (ICAM1), ICAM1 (gene 3383); experiment: BSK_KF3CT_ICAM1: BioMAP Diversity Plus: KF3CT Assay for Intercellular Adhesion Molecule 1 (ICAM1) Biomarker Activity (AID 2283067); settings: primary human keratinocytes with fibroblasts; actives raise or lower the signal
Summary of the method: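 Bidirectional curve fitting against a DMSO baseline was applied to ICAM-1 ELISA signal from primary human skin co-cultures harvested 24 h after treatment, with SRB staining of parallel wells for overt cytotoxicity.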

[18] = read-out: Interferon-gamma inducible Protein 10 (IP10), CXCL10 (gene 3627); experiment: BSK_KF3CT_IP10: BioMAP Diversity Plus: KF3CT Assay for Interferon-gamma inducible Protein 10 (IP10) Biomarker Activity (AID 2283068); settings: primary human keratinocytes with fibroblasts; actives raise or lower the signal
Summary of the method: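 KF3CT co-culture (keratinocytes + foreskin fibroblasts), 24 h compound, IP-10 by ELISA; bidirectional fit vs DMSO baseline.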

[19] = BSK_KF3CT_SRB: Viability Assessment in the BioMAP Diversity Plus: KF3CT Assay (AID 2283069); settings: primary human keratinocytes with fibroblasts;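 note: fitted for both signal gain and loss against DMSO baseline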
Summary of the method: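 Overt cytotoxicity is assessed as total protein by sulforhodamine B staining in parallel human skin co-cultures at 24 h after dosing. DMSO serves as negative control and baseline.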

[20] = read-out: Macrophage colony-stimulating factor (MCSF), CSF1 (gene 1435); experiment: BSK_hDFCGF_MCSF: BioMAP Diversity Plus: hDFCGF Assay for Macrophage colony-stimulating factor (MCSF) Biomarker Activity (AID 2283060); settings: primary human foreskin fibroblasts; actives raise or lower the signal
Summary of the method: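 fibroblasts (human foreskin, primary), 24 h post-dose; M-CSF by ELISA; bidirectional fit, DMSO = baseline.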

Measured: AC50

CC1COC(Cn2cncn2)(c2ccc(Oc3ccc(Cl)cc3)cc2Cl)O1 (configuration not stated)
active: [2] 16.1 µM | [4] 37.9 µM | [7] 28.1 µM | [8] 8.04 µM | [9] 34.5 µM | [10] 25 µM | [11] 32.5 µM | [12] 30.4 µM | [13] 31.1 µM | [14] 33.8 µM | [15] 30.8 µM | [16] 32.1 µM | [17] 38.2 µM | [18] 34.7 µM | [19] 33.7 µM
inactive: [1] | [3] | [5] | [6]

COC(=O)c1ccccc1C(=O)OC
not listed: [11]
inactive: all other assays above

N#Cc1cc(Br)c(O)c(Br)c1
active: [4] 10.9 µM | [5] 0.405 µM
not listed: [11]
inactive: all other assays above

CC1=C(C(=O)Nc2ccccc2)SCCO1
not listed: [11]
inactive: all other assays above

C#CCOS(=O)OC1CCCCC1Oc1ccc(C(C)(C)C)cc1 (configuration not stated)
active: [1] 20 µM | [2] 5.22 µM | [4] 7.97 µM | [5] 11.2 µM | [7] 1.27 µM | [9] 15.3 µM | [10] 2.73 µM | [20] 4.84 µM | [12] 5.66 µM | [13] 13 µM | [14] 10 µM | [15] 3.65 µM | [16] 5.14 µM | [18] 12.8 µM | [19] 9.7 µM
inactive: [3] | [6] | [8] | [17]

C=CC1(C)OC(=O)N(c2cc(Cl)cc(Cl)c2)C1=O (configuration not stated)
inactive: all assays above

CC(C)(C)c1ccc(CSc2cnn(C(C)(C)C)c(=O)c2Cl)cc1
active: [2] 31.8 µM | [7] 12.9 µM | [10] 4.68 µM | [20] 7.69 µM | [15] 31.6 µM | [18] 31.3 µM | [19] 20 µM
not listed: [11]
inactive: all other assays above

COc1ccc(C(c2ccc(OC)cc2)C(Cl)(Cl)Cl)cc1
active: [1] 18.4 µM | [2] 13.1 µM | [4] 20 µM | [10] 6.21 µM | [20] 9.16 µM | [14] 5.09 µM | [15] 20 µM | [16] 14.7 µM | [19] 8.76 µM
not listed: [11]
inactive: all other assays above

CNC(=O)ON=CC(C)(C)SC
active: [4] 5.4 µM | [5] 0.148 µM | [18] 0.428 µM
not listed: [20]
inactive: all other assays above
